Reference: PubChem BioAssay AID493085 (Broad Institute, 2011)
Among all 2,400 compounds or so, about 360 (15%) were called active. About 5% were inconclusive and are not listed.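 The calls were made as follows: active = falling-signal curve with half-maximal concentration at or below ten times the top tested dose; inconclusive = flat fit at 30 to 70% inhibition, or poor fit; inactive = signal rise, flat within 30%, or potency beyond limit.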 A selection follows. Results with a measured potency or affinity are listed apart.

Experiment: dox-induced RFP signal loss in R4-3T3 cells – cell-based, NIH3T3 R4, HSE-GFP and Tet-On RFP, cherry-pick, set 3, dose response (AID 493085);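 also: cells heat shocked 2 h at 42 °C with doxycycline to induce reporters; 0% = neutral control wells and -100% = didemnin B control at 400 nM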
Conditions: NIH3T3 R4 HSE-GFP/Tet-RFP reporter, fluorescence, 48 h; series mostly up to 19.5 µM; activity change, negative = inhibition: at the top concentration

Activity change, negative = inhibition, inactive:
Cc1ccc(C(=O)O/N=C(\N)c2ccccn2)c(C)c1 6.48%, CC(C)(C)C(=O)Nc1ccc(-c2cc3cc(Cl)ccc3o2)cc1 -1.75%, CC1CCN(S(=O)(=O)c2ccc(C(=O)Nc3nnc(-c4ccccn4)o3)cc2)CC1 -7.08%, CCS(=O)(=O)c1ncc(Cl)c(C(=O)Nc2ccc(C)cc2)n1 11.8%, CN1CCN(S(=O)(=O)c2ccc(Oc3ccc(F)c(Cl)c3)nc2)CC1 -5.99%, CCc1ccc(OC(C)C(=O)N(Cc2ccco2)C2CCS(=O)(=O)C2)cc1 (stereo unspecified) -7.01%, Cc1ncc([N+](=O)[O-])n1CC(=O)Nc1ccc(F)cc1 8.57%, O=C(Cn1nc(-c2ccc(Cl)cc2)ccc1=O)NCC1CCCO1 (stereo unspecified) -3.51%, O=C(O)c1cccc(Nc2ccnc(Nc3cccc(C(=O)O)c3)n2)c1 -10.5%, Cc1cc(Nc2cccc(Cl)c2)nc(-c2ccccc2O)n1 6.37%, CCOc1cc(CNCC2CCCN2CC)cc(Cl)c1OC (stereo unspecified) 13.6%, COc1ccc(-c2cn(-c3ccccc3)nc2CO)cc1 -5.57%, Cn1ccnc1C1CCCCN1C(=O)c1cc(COc2ccc(F)cc2Cl)on1 (stereo unspecified) -6.6%, Cc1cc(=O)n2[nH]c(=O)c(N=Nc3ccccc3)c2[nH]1 4.62%, CN(C)c1ccc(C(=S)Nc2ccccc2)cc1 0.39%, Cc1ccc(Cl)cc1NC(=O)C1COc2ccccc2O1 (stereo unspecified) -0.583%, CN(C)c1ccc(/C=N/NC(=O)C2COc3ccccc3O2)o1 (stereo unspecified) 48.8%, Cc1ccc(O)c(/C=N/NC(=O)CN2CCCC2)c1 0.931%, NCCCC[C@@H](C(=O)N1CCNCC1)n1cc([C@@H](N)CO)nn1 5.14%, COc1ccc(C(=O)c2c[nH]cc2-c2ccccc2)cc1 -2.31%, COc1ccc(OC)c(C(=O)c2ccc(C(=O)O)cc2)c1 2.81%, Cc1cn2c(nc(=O)c3cccnc32)s1 -0.559%, Cc1ccc(S(=O)(=O)N2CCC(C)CC2)cc1[N+](=O)[O-] -4.18%, COc1ccc(C(=O)N/C(=C\c2cccs2)c2nc3ccccc3[nH]2)cc1OC 3.93%, Cn1c(N2CCOCC2)nc(-c2ccccc2)c1-c1ccccc1 -9.58%, C=CCc1c(C)nc2c(-c3ccccc3)cnn2c1N1CCOCC1 2.27%, C=CCn1c(C)cc(C(=O)COC(=O)CNC(=O)c2ccccc2)c1C -5.09%, O=C(COC(=O)c1cc[n+]([O-])cc1)Nc1cccc(Cl)c1Cl 0.417%, CNC(=O)COC(=O)c1ccccc1C(=O)c1ccc(Cl)c([N+](=O)[O-])c1 5.21%, CC(C)(C)c1ccc(/C=C(\C#N)C(=O)Nc2ccccn2)cc1 -4.51%, COc1cc(C(C(=O)NCc2ccccc2)N(Cc2ccco2)C(=O)c2cnccn2)cc(OC)c1OC (stereo unspecified) -12.3%, COc1ccc2cc3c(N)nn(C(=O)Cc4c[nH]c5ccccc45)c3nc2c1 -34.1%, CSc1cccc(NC(=S)N2CCC(N(C)C3CCCC3)CC2)c1 0.463%, CS(=O)(=O)c1ccc(NC(=O)c2ccc3c(c2)S(=O)(=O)N=C2CCCCCN23)cc1 -1.06%, CCN(C(=O)COC(=O)/C=C/c1ccccc1)C1CCCCC1 4.41%, Cc1cccc(N(Cc2ccccc2)C(=O)CCl)c1 29.4%, COc1ccccc1NC(=O)[C@H](COCc1ccccc1)NC(=O)OC(C)(C)C -5.58%, CCn1c(SCC(=O)N(C)C2CCS(=O)(=O)C2)nnc1-c1cccs1 (stereo unspecified) 10.8%, CN(C(=O)CCNC(=O)Cn1cnc2ccccc2c1=O)c1ccccc1F -8.21%, CSc1ccccc1NC(=O)C1=CC(c2ccc(C)cc2)=NS(=O)(=O)N1C -10.2%, CCOc1ccc(NC(=S)Nc2ccc(OC(F)(F)F)cc2)cc1 -9.64%, Cc1[nH]c(=O)c(C#N)cc1-c1csc(-c2ccccc2)n1 0.405%, COC(=O)CCC(=O)NNC(=O)c1cccc(Br)c1 6.48%, COc1ccccc1CCC(=O)OCC(=O)Nc1cccc(S(=O)(=O)N2CCOCC2)c1 -6.16%, CCOC(=O)C1=C(C)N(CCC(=O)O)C(=O)NC1c1ccccc1Cl (stereo unspecified) -13.5%, COc1ccc(/C=C(\C#N)C(=O)Nc2cc(C)c(Cl)cc2OC)cc1O -14.6%, CSc1nccn1C(=O)c1ccccc1[N+](=O)[O-] -2.94%, Cc1ccc(-n2cc(C(=O)c3ccccc3O)cn2)cc1 -6.36%, O=C(CSc1nc2ccccc2s1)N/N=C/c1ccccc1C(=O)O -11.6%, CC(C)c1ccccc1-n1c(-c2cccnc2)n[nH]c1=S -4.65%, COc1ccccc1NC(=O)Cn1c(=O)c(N(C)C)c(N)n(C)c1=O 5.09%, COCCn1c(=O)[nH]c2cc(C(=O)NC3CCCCCC3)ccc2c1=O -0.369%, COc1cccc(NC(=O)CCSc2nnc3scc(-c4ccccc4)n23)c1 -3.84%, CCCC(NC(=O)COc1cc2c(c3oc(=O)cc(C)c13)CCC(C)(C)O2)C(=O)O (stereo unspecified) -3.98%, CC(C(=O)NC1CC(C)(C)NC(C)(C)C1)c1ccc([N+](=O)[O-])cc1 (stereo unspecified) 1.55%, CC(=O)c1cccc(NC(=O)CN2C(=O)c3ccccc3C2=O)c1 -1.97%, CCOc1ccc(/C=N/NC(=O)c2ccc(Cn3cc([N+](=O)[O-])cn3)o2)cc1 4.4%, NC(=S)N/N=C1\CC(n2nnnc2-c2ccccc2Cl)C2COC1O2 (stereo unspecified) -8.92%, COc1ccc(/C=N/Nc2nc(C)cc(=O)[nH]2)cc1OC 13.2%, COc1ccc(-c2nc(CNS(=O)(=O)c3ccc(OC)c(OC)c3)cs2)cc1 -23.9%, Cc1cccc(N2CCN(Cc3nc(-c4ccccc4Cl)oc3C)CC2)n1 1.41%, O=C(N/N=C/c1ccccn1)c1ccc([N+](=O)[O-])cc1 -7.84%, Oc1ccc(Br)cc1/C=N/Nc1ccccn1 25.6%, CCOC(=O)C[n+]1c(C)csc1C -3.68%, CCOc1ccc(NC(=O)C(C)NS(=O)(=O)c2ccc(NC(C)=O)cc2)cc1 (stereo unspecified) 5.38%, Cc1ccc(Cn2c(Sc3ncccn3)nc3c2c(=O)[nH]c(=O)n3C)cc1 -12.6%, Cc1nccn1Cc1cccc2ccccc12 -10.7%, CC(=O)NCCNC(=O)c1ccc(CSc2nc3ccccc3s2)cc1 5.39%, Cc1cc(=O)[nH]c2c1c(=O)[nH]n2C1CC(C)N(C)CC1C (stereo unspecified) -6.94%, C=CCOCCN(CCOCC=C)C1=NS(=O)(=O)c2ccccc21 3.73%, NS(=O)(=O)c1ccc(CCNCC#Cc2ccccc2)cc1 -3.99%, Cc1cc(OCC(=O)NCCc2ccc(S(N)(=O)=O)cc2)c2c(C)cc(=O)oc2c1 -1.48%, CCn1cc(C(=O)NCCCN2CC(C)CC(C)C2)c(=O)c2cc(S(=O)(=O)N(C)C)ccc21 (stereo unspecified) -8.74%, O=C(N1CCOCC1)C12CCC3CC(CC(C3)C1)C2 0.372%, CCCS(=O)(=O)c1cnc(C2COc3ccccc3O2)nc1N (stereo unspecified) -5.24%, C=CCn1c(C)nnc1SCC(=O)Nc1nc(C)c(C(=O)N(C)C)s1 -8.13%, O=C1CC(N2CCCCC2)C(=O)N1c1ccccc1 (stereo unspecified) 5.59%, Cc1ccc(-n2nc3c(=O)n(CCCC(=O)N4CCC(C(N)=O)CC4)nc(C)c3c2C)cc1 -0.762%, O=S(=O)(Nc1ccc2c(c1)OCCO2)c1cccs1 0.199%, CC1C(=O)C(C)C(c2ccco2)NC1c1ccco1 (stereo unspecified) -12.8%, Nc1nc2n(c1C(=O)c1ccccc1)CCC2 -5.46%, COc1ccc(N2CCN(CC(O)COCCOc3ccc(Br)cc3)CC2)cc1 (stereo unspecified) -12.8%, CC(C)(C)c1ccc(-c2nnc3sc(-c4ccccn4)nn23)cc1 -7.98%, Cn1c(C(=O)O)c(CC(=O)Nc2ccc3c(c2)OCCO3)c2ccccc21 -2.93%, CCCS(=O)(=O)N1CCCC(C(=O)N2CCC(Cc3ccccc3)CC2)C1 (stereo unspecified) -4.5%, CC(=O)Nc1ccc(-c2nnn(CC(=O)Nc3ccc4c(c3)OCO4)n2)cc1Cl -4.62%, O=C1Cc2ccccc2C(=O)N1c1cccc(Cl)c1 -1.22%, CC(C)CNC(=O)C1CCN(Cc2ccc(OCc3ccccc3)cc2)CC1 7.96%, CN(CC(=O)Nc1cccc(F)c1)CC(=O)Nc1cccc(S(N)(=O)=O)c1 14.2%, COc1cc(NC(=O)c2cc3cccc(OC)c3o2)cc(C(=O)Nc2cccc(C(F)(F)F)c2)c1 4.58%, COc1ccc(S(=O)(=O)Nc2ccccc2C(=O)N2CCOCC2)cc1Cl -1.01%, COc1ccc(CN(C)C(=O)c2cc(S(=O)(=O)N3CCOCC3)ccc2N2CCCC2)cc1 1.5%, Cc1noc(NS(=O)(=O)c2ccc(N3Cc4ccccc4C3=O)cc2)c1C -1.64%, CCCCN1C=CC(=C2C(=O)c3ccccc3C2=O)C=C1 -3.88%, Fc1ccccc1NC(=S)Nc1ccc(CN2CCOCC2)cc1 -7.41%, COC(=O)C1CCN(C(=O)c2sc3nc(-c4ccccc4)cn3c2C)CC1 -12.9%, CCOC(=O)c1sc2nc3c(cc2c1N)COC(C(C)C)C3 (stereo unspecified) 3.31%, CCCn1c(SCC(=O)c2c(C)[nH]c(C)c2C(=O)OCC)nc2ccccc21 -4.22%, CCOC(=O)c1n[nH]c(=O)c2ccccc12 -8.51%, Cc1cccc(Nc2nc(-c3ccc4c(c3)OCCO4)cs2)c1 6.28%, COc1cccc(-n2nnc3c(=O)n(Cc4ccccc4Cl)cnc32)c1 -9.31%, Nc1nc(Cl)nc(N(c2ccccc2)c2ccccc2)n1 3.98%, CCOC(=O)Cn1c(CCC(=O)O)ccc1-c1ccc(F)cc1 4.16%, COc1ccc(S(=O)(=O)/C(C#N)=C/Nc2cccc(OC)c2)cc1 -6.14%, O=S(=O)(Nc1ccncc1)c1ccc(Cl)cc1 -4.03%, NC(=O)c1nsc(C(=O)N(c2cccc(F)c2)C(C(=O)NC2CCCC2)c2ccco2)c1N (stereo unspecified) -7.03%, COc1ccc(C(=O)N2CCN=C2SCc2cccnc2)cc1OC -4.35%, CCN(C(=O)c1ccc2c(SCC(=O)O)c3c(nc2c1)CCC3)c1cc(Cl)ccc1OC -2.82%, CC(/C=N\NC(=O)c1cc(C)oc1C)=C\c1ccccc1 -1.55%, CCN(CC)C(=O)COC(=O)c1ccc(C)c(NC(=O)c2ccco2)c1 2.46%, CN1CCN(C(=O)/C(=C\c2cccs2)NC(=O)c2ccco2)CC1 0.189%
